Among all 220,000 compounds or so, about 2,600 (1.2%) were called active. Only a selection was taken, and actives are over-represented in it overall. Unmarked numbers belong to inactive results.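 Rule for the calls: active = activation above the mean of all tested compounds plus 3 SD, set per screening run (cut at about 8.8% in these data); inactive = the rest.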

The assay addresses Wee1-like protein kinase (Homo sapiens) (UniProt P30291). The experiment in a line: Wee1 degradation inhibitors, primary screen, cell-based, HeLa, Wee1K328M-luciferase, luminescence (AID 1321).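 Note: cells exposed to compound for 20 h before luminescence read; 0% = DMSO alone and 100% = MG132 at 30 µM.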 Conditions: HeLa Luc-Wee1K328M stability, at 5 µM, hits give high values, 100% = proteasome inhibitor MG132 effect.
Take `Cc1coc2cc3oc(=O)c(CCC(=O)O)c(C)c3cc12`: the reporter increase is 5.73%.

Take `CC(C)S(=O)(=O)c1csc(NC(=O)Nc2ccc(Cl)cc2)c1Cl`: the reporter increase is 14.2% (active).

As to `COc1cc(CC(=O)N/N=C/c2ccccc2)c([N+](=O)[O-])cc1OC`, the reporter increase is 10.2% (active).

Take `COC(=O)c1sc(SC)c(S(=O)(=O)C(C)C)c1N/N=C(\C#N)S(=O)(=O)c1ccccn1`: the reporter increase is 2.36%.

As to `COc1ccc(C(=O)NCC(=O)N/N=C/c2ccc([N+](=O)[O-])o2)cc1OC`, the reporter increase is -1.47%.

Consider `CCC(=O)/C=C1\Sc2ccccc2N1CC`, for which the reporter increase was -1.98%.

Regarding `CN1CCN(c2cc3c(cc2F)c(=O)c(C(=O)O)cn3CCF)CC1`, the reporter increase was -0.92%.

As to `COc1ccccc1N1CCN(C(=O)CSc2ncnc3c2cnn3-c2ccc(C)c(C)c2)CC1`, the reporter increase was 3.89%.

Turning to `O=S(=O)(NCc1ccccn1)c1ccc(Br)s1`, the reporter increase is 9.46% (active).

Consider `COCCn1c(=O)[nH]c(=O)c2cc(C(=O)c3cc(OC)ccc3O)cnc21`, for which the reporter increase was 0.11%.

As to `CC(=O)NC(=S)Nc1ccc(NC(=S)NC(=O)c2ccc([N+](=O)[O-])cc2)cc1`, the reporter increase is 1.61%.

Turning to `Cc1ccc(COc2ccc(/C=N/NC(=O)CN3CCCCC3)cc2)cc1`, the reporter increase is 22.3% (active).

Regarding `O=C(O)c1ccc(/C=N/NC(=O)c2ccc(Br)cc2)cc1`, the reporter increase is 0.91%.

Consider `Cc1cccc2c(=O)n3c(nc12)CCCCC3`, for which the reporter increase is -0.11%.

As to `COc1ccc(-c2noc(CSc3ccc(C)cc3)n2)cc1`, the reporter increase was 13.7% (active).

Regarding `O=C(CCc1ccccc1)NNc1ccc(F)cc1`, the reporter increase is 1.37%.

Consider `CCOc1cc(NC(=O)c2ccccn2)c(OCC)cc1NC(=O)c1ccc(OC)cc1`, for which the reporter increase was -0.73%.

For `CCN(CC(=O)NC(=O)NCc1ccccc1)Cc1nc2ccccc2c(=O)[nH]1`, the reporter increase is 10.5% (active).

`CC(C)CNC(=O)C(=O)NCc1ccccc1`: the reporter increase is -2.69%.

With `CC(C)(C)n1nnnc1C(c1cccs1)N(Cc1cccnc1)CC1CCCO1` (stereo not given), the reporter increase was 4.79%.

With `Clc1ccc(CSc2nnc3c(n2)[nH]c2ccccc23)cc1`, the reporter increase is 4.2%.

For `Cc1cccc(NC(=O)Nc2ccc3c(c2)OCO3)n1`, the reporter increase is 5.09%.

Turning to `COC(=O)C1=C(N)Oc2cc(C)[nH]c(=O)c2C1c1ccc(Cl)cc1` (stereo not given), the reporter increase is -0.92%.

Consider `CN(C)S(=O)(=O)c1cccc(-c2nn(-c3ccccc3)cc2/C=C2\SC(=S)N(CC(=O)O)C2=O)c1`, for which the reporter increase is -2.5%.

Consider `CC1CC(NC(=O)/C(C#N)=C/c2ccc[nH]2)CC(C)(C)C1` (stereo not given), for which the reporter increase was 1.3%.

On to `COCCCNC(=S)NC(=O)c1ccccc1`, for which the reporter increase was 1.37%.

With `COc1ccc(/C(C)=N/N2CCOCC2)c(O)c1`, the reporter increase was 3.27%.

Take `CC(C)(C)NC(=O)CN(C(=O)c1ccc(Cl)nc1)c1cccc2ccccc12`: the reporter increase is -1.92%.

On to `CC(=O)c1cc(C#N)c(SCC(=O)Nc2nccs2)nc1C`, for which the reporter increase is 8.83% (active).

For the compound `CCOC(=O)c1ccc(NC(=O)C2CC(=O)Nc3nc4ccccc4n32)cc1` (stereo not given), the reporter increase was -0.26%.

Turning to `CC(=O)Nc1ccc(-c2csc(NC(=O)Nc3ccccc3)n2)cc1`, the reporter increase was 16.9% (active).

Consider `C/C(=N/NC(=O)CN1CCN(S(=O)(=O)c2ccc(Br)cc2)CC1)c1ccncc1`, for which the reporter increase was 0.47%.

In the case of `CC(OC(=O)c1ccc(NS(=O)(=O)c2ccc3[nH]c(=O)[nH]c3c2)cc1)C(=O)Nc1cccc(Cl)c1Cl` (stereo not given), the reporter increase was 24.1% (active).

Turning to `Cc1nc2sc3c(c2c(=O)n1NC(=O)CCl)CCCC3`, the reporter increase is 1.1%.

For the compound `Cc1ncn2cc(-c3ccc(Cl)cc3Cl)[nH]c(=O)c12`, the reporter increase is -1.11%.

Turning to `CC(C)c1ccc(C(=O)NCCCc2ccccc2)cc1`, the reporter increase is -2.16%.

In the case of `Cc1ccc(NC(=S)NCc2ccccc2Cl)c(C)c1`, the reporter increase was 4.9%.

For `COc1ccc(CCNC(=O)COC(=O)C2CCCCC2)cc1`, the reporter increase is -1.3%.

In the case of `Cc1ccccc1OCC(=O)Nc1ccc(N2CCN(C(=O)C(C)C)CC2)c(Cl)c1`, the reporter increase was -0.59%.

Regarding `Cn1nc(C(C)(C)C)c(NC(=O)c2sccc2Cl)c1C(C)(C)C`, the reporter increase is 1.43%.

On to `COc1ccc(Cl)cc1NC(=O)CCN1CCOCC1`, for which the reporter increase was -3.24%.

For the compound `Cc1[nH][nH]c(=O)c1C(c1ccc2c(c1)OCO2)c1c(C)[nH][nH]c1=O`, the reporter increase was 1.31%.

With `COc1cc2nc(Cl)nc(NCCO)c2cc1OC`, the reporter increase is -0.52%.

Take `CC(C)COC(=O)n1c(=O)oc2ccc(S(=O)(=O)N3CCCCC3)cc21`: the reporter increase was -1.87%.

On to `S=c1[nH]nc(-c2cccs2)n1/N=C/c1cn(-c2ccccc2)nc1-c1ccc(Cl)cc1`, for which the reporter increase is -0.32%.

As for `Cn1c2ccccc2c2cc(/C=C(\NC(=O)c3ccccc3)C(=O)NCC(=O)O)ccc21`, the reporter increase was -0.33%.

As to `CSCCC(NS(=O)(=O)c1ccc2c(c1)oc(=O)n2C)C(=O)NCc1ccccc1` (stereo not given), the reporter increase is 5.59%.

Turning to `CCN1/C(=C/C(=S)Nc2ccccc2)Sc2ccccc21`, the reporter increase is 11.6% (active).

For the compound `Cc1cc(C(F)(F)F)c(C#N)c(SCC(=O)NC2CC2)n1`, the reporter increase was -3.28%.

Regarding `O=C(Nc1ccccc1)N1CCN(Cc2ccccc2)CC1`, the reporter increase is 4.02%.

Consider `CC(C)Oc1ccc(C(=O)NC(C)(C)CO)cc1`, for which the reporter increase is -0.33%.

Take `CCN(CCCNC(=O)CCn1c(=O)[nH]c2ccsc2c1=O)c1ccccc1`: the reporter increase was 4.65%.

In the case of `Cc1ccc(/C=N/NC(=S)NC2CCCCC2)o1`, the reporter increase was 3.18%.

For `Cc1ccc(/C=N/NC(=S)Nc2cccc(S(=O)(=O)N(C)C)c2)o1`, the reporter increase is 9.21% (active).

With `COc1cccc(OCCOc2cccc(/C=N/n3cnnc3)c2)c1`, the reporter increase is 10.7% (active).

Turning to `O=C(O)Cc1sc(-c2ccc(C(=O)O)cc2)nc1-c1ccccc1`, the reporter increase is 2%.

For the compound `O=C(NNS(=O)(=O)Cc1ccccc1)c1ccc([N+](=O)[O-])cc1`, the reporter increase is -1.88%.

For the compound `Cc1cccc(NC(=O)CSc2nnc(CCCCCNC(=O)OC(C)(C)C)o2)c1C`, the reporter increase is -2.16%.

For the compound `OCCN1CCN(C(=S)c2ccc(-c3ccccc3)cc2)CC1`, the reporter increase is -3.59%.

Consider `Cc1ccc(CN(C)CC(=O)Nc2cccc([N+](=O)[O-])c2)o1`, for which the reporter increase was 8.93% (active).

Turning to `CCN(CC)CCn1cnc2c1c(=O)n(CCOC(=O)c1cc(OC)c(OC)c(OC)c1)c(=O)n2C`, the reporter increase was -2.15%.

On to `Cc1ccc(S(=O)(=O)NC(=O)Nc2nc(-c3ccc(F)c(F)c3)cs2)cc1`, for which the reporter increase is 7.86%.

On to `COc1ccc(NC(=S)NCCNC(C)=O)cc1`, for which the reporter increase was 0.16%.

As to `COc1ccc(NC(=S)NC2CCS(=O)(=O)C2)cc1` (stereo not given), the reporter increase is 4.7%.

Regarding `CCOc1ccc(OCC)c(NC(=O)C2CCN(S(=O)(=O)c3c(C)noc3C)CC2)c1`, the reporter increase was 11.6% (active).

Source of the values: PubChem BioAssay AID1321 (The Scripps Research Institute Molecular Screening Center, 2008).
